The panel holds about 83,000 compounds, 20% with a hit somewhere; the sample as a whole holds those more often.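 Compound tested at a single concentration for 48 hours in 96-well plates; a percent growth value below 10 was scored as active.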 Active and inactive are the calls of the source.
Tests used:
Assay in all cases: NCI-60 one-dose screen, 48 h (100 = growth as untreated, 0 = no growth, -100 = all killed)
NCI-H460 lung = details: 10 µM unless noted
A549/ATCC NSCLC = details: 10 µM unless noted
786-0 renal = details: 10 µM unless noted
K-562 leukemia = details: 10 µM unless noted
MALME-3M melanoma = details: 10 µM unless noted
RXF 393 renal = details: 10 µM unless noted
SF-295 CNS = details: 10 µM unless noted
SF-539 CNS = details: 10 µM unless noted
UACC-257 melanoma = details: 10 µM unless noted
SNB-75 CNS = details: 10 µM unless noted
UO-31 renal = details: 10 µM unless noted
CAKI-1 renal = details: 10 µM unless noted
A498 renal = details: 10 µM unless noted
HL-60(TB) leukemia = details: 10 µM unless noted
MOLT-4 leukemia = details: 10 µM
RPMI-8226 leukemia = details: 10 µM unless noted
OVCAR-4 ovarian = details: 10 µM unless noted
BT-549 breast = details: 10 µM
HCC-2998 colon = details: 10 µM unless noted
HOP-62 NSCLC = details: 10 µM unless noted

| SMILES | growth (NCI-H460 lung) | growth (A549/ATCC NSCLC) | growth (786-0 renal) | growth (K-562 leukemia) | growth (MALME-3M melanoma) | growth (RXF 393 renal) | growth (SF-295 CNS) | growth (SF-539 CNS) | growth (UACC-257 melanoma) | growth (SNB-75 CNS) | growth (UO-31 renal) | growth (CAKI-1 renal) | growth (A498 renal) | growth (HL-60(TB) leukemia) | growth (MOLT-4 leukemia) | growth (RPMI-8226 leukemia) | growth (OVCAR-4 ovarian) | growth (BT-549 breast) | growth (HCC-2998 colon) | growth (HOP-62 NSCLC) |
| --- | --- | --- | --- | --- | --- | --- | --- | --- | --- | --- | --- | --- | --- | --- | --- | --- | --- | --- | --- | --- |
| CSc1ccccc1NP1(=O)OCC(C)([N+](=O)[O-])CO1 (centres undefined) | 101% (inactive) | 95.9% (inactive) | 113% (inactive) | 75.4% (inactive) | 120% (inactive) | 97.6% (inactive) | 100% (inactive) | 91.4% (inactive) | 106% (inactive) | 86% (inactive) | 78.3% (inactive) | 99.3% (inactive) | 110% (inactive) | 56.7% (inactive) | 94.4% (inactive) | 111% (inactive) | 105% (inactive) | 90.1% (inactive) | 104% (inactive) | – |
| CC(=O)O[C@H]1CCC2C3CCC4=C/C(=N/O)CCC4(C)C3CCC21C (some centres undefined) | 89.6% (inactive) | 99.7% (inactive) | 76.9% (inactive) | 45.9% (inactive) | 94.3% (inactive) | 102% (inactive) | – | 87.6% (inactive) | 114% (inactive) | 96.4% (inactive) | 65.1% (inactive) | 80.5% (inactive) | 53.1% (inactive) | 23.1% (inactive) | 72.6% (inactive) | 89.4% (inactive) | – | 84.9% (inactive) | 83.9% (inactive) | 93.4% (inactive) |
| CC1CC=CCC12C(=O)NC(=S)NC2=O (centres undefined) | 106% (inactive) | 91.2% (inactive) | 107% (inactive) | 94.2% (inactive) | 105% (inactive) | 106% (inactive) | 99% (inactive) | 98.8% (inactive) | 114% (inactive) | 81.4% (inactive) | 92.9% (inactive) | 96.6% (inactive) | 72.9% (inactive) | 136% (inactive) | 109% (inactive) | – | 105% (inactive) | 110% (inactive) | 116% (inactive) | – |
| O=S(=O)(O)c1ccc(-c2ccc([As](=O)(O)O)cc2)cc1 | – | 94.4% (inactive) | 103% (inactive) | 101% (inactive) | 101% (inactive) | 117% (inactive) | 101% (inactive) | 105% (inactive) | 93.6% (inactive) | 87.1% (inactive) | 89.1% (inactive) | – | – | 102% (inactive) | 101% (inactive) | 102% (inactive) | 99.4% (inactive) | 106% (inactive) | 105% (inactive) | 98.6% (inactive) |
| c1ccc(-c2ccc3ccccc3[o+]2)cc1 | 97.2% (inactive) | 90.8% (inactive) | 106% (inactive) | 101% (inactive) | 101% (inactive) | 97.4% (inactive) | 104% (inactive) | 101% (inactive) | 98% (inactive) | 80.5% (inactive) | 73.5% (inactive) | – | 109% (inactive) | – | 79% (inactive) | 86.4% (inactive) | 90.5% (inactive) | – | 108% (inactive) | 96.2% (inactive) |
| CCOc1ccc(C(O)CN(C)Cc2ccccc2)cc1Cl (centres undefined) | 102% (inactive) | 102% (inactive) | 100% (inactive) | 92.5% (inactive) | 104% (inactive) | 90.5% (inactive) | 96.1% (inactive) | 108% (inactive) | 108% (inactive) | 92.9% (inactive) | 85.5% (inactive) | 93.3% (inactive) | 90.5% (inactive) | 103% (inactive) | 96.3% (inactive) | 104% (inactive) | 103% (inactive) | 106% (inactive) | 102% (inactive) | – |
| Nc1c(Br)cc([N+](=O)[O-])cc1[N+](=O)[O-] | 103% (inactive) | 92.3% (inactive) | 105% (inactive) | 104% (inactive) | – | 106% (inactive) | 105% (inactive) | 110% (inactive) | 100% (inactive) | 99.2% (inactive) | – | 92.8% (inactive) | 92.8% (inactive) | 67.8% (inactive) | 97.2% (inactive) | 105% (inactive) | 107% (inactive) | 110% (inactive) | 102% (inactive) | 117% (inactive) |
| CC(=O)Nc1ccc(C=C2C(=O)NC(=O)NC2=O)cc1 | – | 100% (inactive) | 96.3% (inactive) | 104% (inactive) | – | 118% (inactive) | 104% (inactive) | 105% (inactive) | 98.4% (inactive) | 84.2% (inactive) | 84.5% (inactive) | 97.5% (inactive) | – | – | 88% (inactive) | 98.3% (inactive) | 107% (inactive) | 112% (inactive) | 104% (inactive) | 103% (inactive) |
| N#[N+]c1nc2nc(N)[nH]c(=O)c2[nH]1 | 101% (inactive) | 89.8% (inactive) | 102% (inactive) | 101% (inactive) | 107% (inactive) | 111% (inactive) | 101% (inactive) | 101% (inactive) | 88.8% (inactive) | 92% (inactive) | 72% (inactive) | – | 107% (inactive) | 100% (inactive) | 103% (inactive) | 97% (inactive) | 105% (inactive) | – | 104% (inactive) | 92.5% (inactive) |
| C[CH2][Pb]([CH2]C)([CH2]C)[O]C(=O)COC | 3.94% (active) | – | -46.4% (active) | 0.215% (active) | 10.6% (inactive) | -8.73% (active) | -58.5% (active) | -41.8% (active) | – | -4.45% (active) | -9.22% (active) | -10.3% (active) | -3.55% (active) | -50% (active) | -37.7% (active) | – | 9.63% (active) | -18.8% (active) | -49.9% (active) | -16.2% (active) |
| COc1ccc(/C=C(/C(=O)N2CCCC2)c2cc(OC)c(OC)c(OC)c2)cc1N | 13.5% (inactive) | 41.1% (inactive) | 24.5% (inactive) | 16.1% (inactive) | – | 11.2% (inactive) | 17.5% (inactive) | 3.13% (active) | 53.8% (inactive) | -12.2% (active) | 51.7% (inactive) | – | -0.924% (active) | -11.9% (active) | 34.4% (inactive) | 31.6% (inactive) | 46.4% (inactive) | 57.1% (inactive) | 68.5% (inactive) | – |
| O=C1c2ccccc2C(=O)N1[N+](=O)[O-] | 102% (inactive) | 95.4% (inactive) | 100% (inactive) | 105% (inactive) | 89.4% (inactive) | 103% (inactive) | 103% (inactive) | 108% (inactive) | 101% (inactive) | 103% (inactive) | 85.9% (inactive) | 106% (inactive) | 93.6% (inactive) | 113% (inactive) | 108% (inactive) | 101% (inactive) | 109% (inactive) | 110% (inactive) | 87.2% (inactive) | – |
| Cc1ccc2oc(=O)c3c(c2c1)OC(N)=C(C#N)C3c1ccco1 (centres undefined) | 105% (inactive) | 97% (inactive) | 102% (inactive) | – | 99% (inactive) | – | 98% (inactive) | 101% (inactive) | 96.6% (inactive) | 96.2% (inactive) | 77.7% (inactive) | 91.3% (inactive) | 105% (inactive) | 113% (inactive) | 107% (inactive) | 100% (inactive) | 114% (inactive) | 98.8% (inactive) | 109% (inactive) | – |
| N#CC1c2ccccc2C=CN1C(=O)c1ccc(N(CCCl)CCCl)cc1 (centres undefined) | 111% (inactive) | 79% (inactive) | 107% (inactive) | 65.8% (inactive) | 85.4% (inactive) | 89.7% (inactive) | 90.6% (inactive) | 101% (inactive) | 81.5% (inactive) | 79.6% (inactive) | 71% (inactive) | 69.1% (inactive) | 106% (inactive) | 65.9% (inactive) | 72.2% (inactive) | 69.2% (inactive) | 96.7% (inactive) | 89.8% (inactive) | 101% (inactive) | 91.1% (inactive) |
| Cc1cc(NC(=O)/C=C/c2ccc([N+](=O)[O-])cc2)ccc1S(=O)(=O)F | 103% (inactive) | 98.8% (inactive) | 89.1% (inactive) | 94.7% (inactive) | 103% (inactive) | 119% (inactive) | – | 112% (inactive) | 97.4% (inactive) | 106% (inactive) | 71.8% (inactive) | 114% (inactive) | 98.7% (inactive) | 98.5% (inactive) | 89.5% (inactive) | 87% (inactive) | 103% (inactive) | 106% (inactive) | 102% (inactive) | 103% (inactive) |
| NS(=O)(=O)c1nc[nH]c1[N+](=O)[O-] | 106% (inactive) | – | 102% (inactive) | 101% (inactive) | 102% (inactive) | 116% (inactive) | 108% (inactive) | 100% (inactive) | 119% (inactive) | 92.1% (inactive) | 84.7% (inactive) | 97.7% (inactive) | – | 102% (inactive) | 102% (inactive) | 101% (inactive) | 105% (inactive) | 96.7% (inactive) | 100% (inactive) | – |
| CCCC(C)(C)c1ccc2c(c1)OC(C)(C)[C@@H]1CC=C(C)C[C@@H]21 | 106% (inactive) | 88.2% (inactive) | 98.8% (inactive) | 92.3% (inactive) | 93.6% (inactive) | 108% (inactive) | 101% (inactive) | 104% (inactive) | 93.1% (inactive) | 88.2% (inactive) | 79.8% (inactive) | – | 83.9% (inactive) | 92.7% (inactive) | 95.6% (inactive) | 92.9% (inactive) | 100% (inactive) | 97.7% (inactive) | 109% (inactive) | 90.4% (inactive) |
| CNC(=O)Oc1cc(C(C)C)ccc1Sc1ccc(C(C)C)cc1OC(=O)NC | 34.9% (inactive) | 64.2% (inactive) | 105% (inactive) | 25.6% (inactive) | 62.7% (inactive) | 64.3% (inactive) | 26.9% (inactive) | 56.8% (inactive) | 65.5% (inactive) | – | 65.7% (inactive) | 67% (inactive) | 88.5% (inactive) | 40.4% (inactive) | 26.8% (inactive) | 51.2% (inactive) | 80.8% (inactive) | 94.2% (inactive) | 104% (inactive) | 75.9% (inactive) |
